Drawing on ChEMBL document CHEMBL1961873, “Compounds: GSK PKIS; Assays: Nanosyn kinase panel” (2012), this text covers inhibition for seven compounds.

Assay [1] deals with Fibroblast growth factor receptor 4 (Homo sapiens) (UniProt P22455). Particulars: at 1 µM.
In assay [2] the target is Tyrosine-protein kinase Fgr (Homo sapiens) (UniProt P09769). Particulars: at 0.1 µM.
For assay [3] the target is unchanged. To be noted: at 1 µM.
Assay [4] concerns the target Vascular endothelial growth factor receptor 1 (Homo sapiens) (UniProt P17948). Particulars: at 0.1 µM.
The target is the same in assay [5]. Particulars: at 1 µM.
Assay [6] has as its target Receptor-type tyrosine-protein kinase FLT3 (Homo sapiens) (UniProt P36888). Particulars: at 0.1 µM.
The target is the same in assay [7]. To be noted: at 1 µM.
Assay [8] has as its system T1, Receptor-type tyrosine-protein kinase FLT3 (Homo sapiens), P36888 [D835Y].
T1 sequence (whole entry): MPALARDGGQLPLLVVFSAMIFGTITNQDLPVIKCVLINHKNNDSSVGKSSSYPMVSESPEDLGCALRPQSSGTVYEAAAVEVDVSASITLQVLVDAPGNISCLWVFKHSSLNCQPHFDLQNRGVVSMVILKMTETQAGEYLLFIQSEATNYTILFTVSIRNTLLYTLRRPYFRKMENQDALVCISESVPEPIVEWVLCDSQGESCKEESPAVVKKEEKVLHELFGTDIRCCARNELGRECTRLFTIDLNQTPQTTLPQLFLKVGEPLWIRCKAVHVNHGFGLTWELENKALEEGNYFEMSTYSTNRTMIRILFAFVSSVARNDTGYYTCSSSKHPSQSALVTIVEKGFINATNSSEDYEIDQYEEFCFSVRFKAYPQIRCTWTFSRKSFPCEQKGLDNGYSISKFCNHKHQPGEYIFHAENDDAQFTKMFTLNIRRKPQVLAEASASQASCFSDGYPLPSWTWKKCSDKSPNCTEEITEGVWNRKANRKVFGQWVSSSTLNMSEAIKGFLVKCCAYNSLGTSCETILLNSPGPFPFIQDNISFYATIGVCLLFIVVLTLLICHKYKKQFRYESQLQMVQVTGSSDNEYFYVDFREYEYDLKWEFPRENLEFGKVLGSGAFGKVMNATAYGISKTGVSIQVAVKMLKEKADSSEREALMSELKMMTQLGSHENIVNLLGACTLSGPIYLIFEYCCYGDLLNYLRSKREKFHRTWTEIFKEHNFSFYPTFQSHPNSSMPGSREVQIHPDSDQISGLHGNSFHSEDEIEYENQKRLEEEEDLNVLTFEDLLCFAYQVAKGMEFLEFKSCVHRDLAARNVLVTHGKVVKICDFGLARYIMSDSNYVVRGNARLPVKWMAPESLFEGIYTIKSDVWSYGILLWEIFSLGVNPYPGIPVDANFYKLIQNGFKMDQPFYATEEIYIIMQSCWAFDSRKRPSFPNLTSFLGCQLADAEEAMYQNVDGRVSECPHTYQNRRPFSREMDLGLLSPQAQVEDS
To be noted: at 0.1 µM.

Assay [9] concerns the target Non-receptor tyrosine-protein kinase TYK2 (Homo sapiens) (UniProt P29597). Particulars: at 1 µM.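 Further: values are mean percent inhibition of TYK2 kinase.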
The target in assay [10] is T2, Tyrosine-protein kinase receptor TYRO3 (Homo sapiens) (UniProt Q06418).
T2 sequence (whole entry): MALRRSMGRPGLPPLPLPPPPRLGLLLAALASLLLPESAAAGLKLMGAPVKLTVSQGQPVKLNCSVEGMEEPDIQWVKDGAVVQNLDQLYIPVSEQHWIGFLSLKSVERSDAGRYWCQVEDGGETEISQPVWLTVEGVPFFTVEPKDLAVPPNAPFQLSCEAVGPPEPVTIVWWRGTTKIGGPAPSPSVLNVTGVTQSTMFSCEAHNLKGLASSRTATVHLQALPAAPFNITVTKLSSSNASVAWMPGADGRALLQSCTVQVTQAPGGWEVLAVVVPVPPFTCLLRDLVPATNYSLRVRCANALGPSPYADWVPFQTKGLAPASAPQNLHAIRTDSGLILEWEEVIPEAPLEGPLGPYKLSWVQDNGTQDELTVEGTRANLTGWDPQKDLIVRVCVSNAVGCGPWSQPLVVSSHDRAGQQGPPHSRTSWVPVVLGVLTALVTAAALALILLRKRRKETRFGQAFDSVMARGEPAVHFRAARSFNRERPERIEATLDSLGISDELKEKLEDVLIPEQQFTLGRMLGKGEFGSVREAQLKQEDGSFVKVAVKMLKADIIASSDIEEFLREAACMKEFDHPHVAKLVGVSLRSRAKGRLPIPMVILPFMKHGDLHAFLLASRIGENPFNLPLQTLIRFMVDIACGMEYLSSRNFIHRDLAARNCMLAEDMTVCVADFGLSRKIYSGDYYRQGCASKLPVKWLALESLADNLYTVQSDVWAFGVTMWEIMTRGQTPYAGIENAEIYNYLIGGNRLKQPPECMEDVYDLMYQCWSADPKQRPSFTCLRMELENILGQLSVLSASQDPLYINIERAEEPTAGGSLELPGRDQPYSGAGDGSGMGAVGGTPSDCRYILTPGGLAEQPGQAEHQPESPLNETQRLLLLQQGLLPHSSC
Particulars: at 0.1 µM.

Assay [11] deals with T2, Tyrosine-protein kinase receptor TYRO3 (Homo sapiens). To be noted: at 1 µM.
Assay [12] addresses Tyrosine-protein kinase Yes (Homo sapiens) (UniProt P07947). To be noted: at 0.1 µM.
The target is the same in assay [13]. Particulars: at 1 µM.
Assay [14] addresses T3, Tyrosine-protein kinase ZAP-70 (Homo sapiens) (UniProt P43403).
T3 sequence (whole entry): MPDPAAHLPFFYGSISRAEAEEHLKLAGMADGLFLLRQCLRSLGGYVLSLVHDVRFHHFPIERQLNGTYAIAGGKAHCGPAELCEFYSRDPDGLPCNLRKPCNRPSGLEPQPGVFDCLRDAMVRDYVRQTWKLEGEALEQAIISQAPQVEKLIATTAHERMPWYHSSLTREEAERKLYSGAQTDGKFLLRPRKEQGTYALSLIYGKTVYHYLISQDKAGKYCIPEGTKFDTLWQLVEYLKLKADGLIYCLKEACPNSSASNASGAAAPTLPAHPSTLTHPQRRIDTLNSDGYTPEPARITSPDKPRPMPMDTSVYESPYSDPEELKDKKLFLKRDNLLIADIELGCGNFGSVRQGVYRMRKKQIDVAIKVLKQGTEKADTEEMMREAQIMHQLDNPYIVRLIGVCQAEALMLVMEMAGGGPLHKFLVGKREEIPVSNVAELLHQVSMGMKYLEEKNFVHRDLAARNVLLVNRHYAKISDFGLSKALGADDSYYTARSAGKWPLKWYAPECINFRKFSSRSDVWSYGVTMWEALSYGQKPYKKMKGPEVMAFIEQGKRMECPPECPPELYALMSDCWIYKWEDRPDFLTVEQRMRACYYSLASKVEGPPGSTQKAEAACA
To be noted: at 0.1 µM.

The target in assay [15] is T3, Tyrosine-protein kinase ZAP-70 (Homo sapiens). Particulars: at 1 µM.
Assay [16] has as its target Serine/threonine-protein kinase B-raf (Homo sapiens) (UniProt P15056). Particulars: at 0.1 µM.
Assay [17] shares this target. Particulars: at 1 µM.
Assay [18] concerns Serine/threonine-protein kinase B-raf (Homo sapiens), P15056 [V600E]. Particulars: at 0.1 µM.
The test system is the same in assay [19]. To be noted: at 1 µM.
Assay [20] addresses RAF proto-oncogene serine/threonine-protein kinase (Homo sapiens) (UniProt P04049). To be noted: at 0.1 µM.

What is called inhibition is the relative decrease from the control value, in per cent.

Sequence of Tyrosine-protein kinase Yes (Homo sapiens) (P07947 2-543 limits assumed): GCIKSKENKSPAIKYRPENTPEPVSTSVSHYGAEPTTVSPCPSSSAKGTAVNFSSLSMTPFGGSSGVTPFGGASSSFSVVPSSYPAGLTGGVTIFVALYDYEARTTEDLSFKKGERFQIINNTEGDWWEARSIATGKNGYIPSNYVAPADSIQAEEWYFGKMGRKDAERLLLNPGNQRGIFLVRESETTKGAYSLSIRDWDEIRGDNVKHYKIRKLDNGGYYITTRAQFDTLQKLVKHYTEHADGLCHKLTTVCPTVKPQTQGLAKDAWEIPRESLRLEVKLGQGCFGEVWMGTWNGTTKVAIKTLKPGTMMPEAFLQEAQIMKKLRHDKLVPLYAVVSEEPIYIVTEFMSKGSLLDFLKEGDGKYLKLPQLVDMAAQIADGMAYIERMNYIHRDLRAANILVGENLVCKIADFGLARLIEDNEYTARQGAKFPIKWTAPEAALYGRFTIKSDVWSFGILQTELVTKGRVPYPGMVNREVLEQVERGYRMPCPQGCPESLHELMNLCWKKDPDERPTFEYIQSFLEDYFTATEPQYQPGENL
Sequence of Serine/threonine-protein kinase B-raf (Homo sapiens), P15056 [V600E] (P15056 whole entry V600E): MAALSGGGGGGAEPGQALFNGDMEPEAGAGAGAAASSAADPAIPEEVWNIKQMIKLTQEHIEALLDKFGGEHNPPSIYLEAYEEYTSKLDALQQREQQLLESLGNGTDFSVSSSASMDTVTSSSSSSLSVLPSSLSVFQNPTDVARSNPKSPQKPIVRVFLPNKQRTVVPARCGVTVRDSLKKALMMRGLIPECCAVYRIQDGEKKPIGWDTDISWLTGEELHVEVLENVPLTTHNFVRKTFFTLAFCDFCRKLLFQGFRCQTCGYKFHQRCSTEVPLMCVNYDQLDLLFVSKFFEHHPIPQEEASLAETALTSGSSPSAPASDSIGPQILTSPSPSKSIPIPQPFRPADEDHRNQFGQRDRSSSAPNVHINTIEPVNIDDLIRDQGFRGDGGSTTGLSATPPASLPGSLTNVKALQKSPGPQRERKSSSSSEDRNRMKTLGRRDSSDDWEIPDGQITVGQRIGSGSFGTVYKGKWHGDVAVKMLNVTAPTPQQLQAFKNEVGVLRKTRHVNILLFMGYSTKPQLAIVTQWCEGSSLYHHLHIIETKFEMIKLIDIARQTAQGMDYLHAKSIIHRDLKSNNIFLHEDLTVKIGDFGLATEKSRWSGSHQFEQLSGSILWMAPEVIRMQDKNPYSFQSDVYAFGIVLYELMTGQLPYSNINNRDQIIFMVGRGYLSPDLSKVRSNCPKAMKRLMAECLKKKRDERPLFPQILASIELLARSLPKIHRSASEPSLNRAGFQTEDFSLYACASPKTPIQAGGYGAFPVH
Sequence of Fibroblast growth factor receptor 4 (Homo sapiens) (P22455 22-802 limits assumed): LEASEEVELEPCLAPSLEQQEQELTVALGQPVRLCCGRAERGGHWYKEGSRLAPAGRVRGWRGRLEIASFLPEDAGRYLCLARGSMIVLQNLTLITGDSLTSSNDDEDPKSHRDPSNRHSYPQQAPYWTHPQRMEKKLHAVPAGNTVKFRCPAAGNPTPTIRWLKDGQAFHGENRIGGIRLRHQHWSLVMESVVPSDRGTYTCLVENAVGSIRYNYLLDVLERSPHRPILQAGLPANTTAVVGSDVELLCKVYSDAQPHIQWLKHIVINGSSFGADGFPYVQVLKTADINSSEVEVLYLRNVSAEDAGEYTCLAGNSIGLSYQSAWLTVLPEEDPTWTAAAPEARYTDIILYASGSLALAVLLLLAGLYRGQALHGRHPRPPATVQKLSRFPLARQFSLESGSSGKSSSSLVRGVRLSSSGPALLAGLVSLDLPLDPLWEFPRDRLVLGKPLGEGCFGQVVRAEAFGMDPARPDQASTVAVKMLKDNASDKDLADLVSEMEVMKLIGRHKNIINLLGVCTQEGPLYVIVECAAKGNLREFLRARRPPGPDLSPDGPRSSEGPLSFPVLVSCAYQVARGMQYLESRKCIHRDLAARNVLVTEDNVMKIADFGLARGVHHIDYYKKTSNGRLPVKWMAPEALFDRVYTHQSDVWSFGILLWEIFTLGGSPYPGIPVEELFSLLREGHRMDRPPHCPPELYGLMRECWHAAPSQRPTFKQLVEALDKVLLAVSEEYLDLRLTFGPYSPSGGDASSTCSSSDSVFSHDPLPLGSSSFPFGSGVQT
Sequence of Vascular endothelial growth factor receptor 1 (Homo sapiens) (P17948 whole entry): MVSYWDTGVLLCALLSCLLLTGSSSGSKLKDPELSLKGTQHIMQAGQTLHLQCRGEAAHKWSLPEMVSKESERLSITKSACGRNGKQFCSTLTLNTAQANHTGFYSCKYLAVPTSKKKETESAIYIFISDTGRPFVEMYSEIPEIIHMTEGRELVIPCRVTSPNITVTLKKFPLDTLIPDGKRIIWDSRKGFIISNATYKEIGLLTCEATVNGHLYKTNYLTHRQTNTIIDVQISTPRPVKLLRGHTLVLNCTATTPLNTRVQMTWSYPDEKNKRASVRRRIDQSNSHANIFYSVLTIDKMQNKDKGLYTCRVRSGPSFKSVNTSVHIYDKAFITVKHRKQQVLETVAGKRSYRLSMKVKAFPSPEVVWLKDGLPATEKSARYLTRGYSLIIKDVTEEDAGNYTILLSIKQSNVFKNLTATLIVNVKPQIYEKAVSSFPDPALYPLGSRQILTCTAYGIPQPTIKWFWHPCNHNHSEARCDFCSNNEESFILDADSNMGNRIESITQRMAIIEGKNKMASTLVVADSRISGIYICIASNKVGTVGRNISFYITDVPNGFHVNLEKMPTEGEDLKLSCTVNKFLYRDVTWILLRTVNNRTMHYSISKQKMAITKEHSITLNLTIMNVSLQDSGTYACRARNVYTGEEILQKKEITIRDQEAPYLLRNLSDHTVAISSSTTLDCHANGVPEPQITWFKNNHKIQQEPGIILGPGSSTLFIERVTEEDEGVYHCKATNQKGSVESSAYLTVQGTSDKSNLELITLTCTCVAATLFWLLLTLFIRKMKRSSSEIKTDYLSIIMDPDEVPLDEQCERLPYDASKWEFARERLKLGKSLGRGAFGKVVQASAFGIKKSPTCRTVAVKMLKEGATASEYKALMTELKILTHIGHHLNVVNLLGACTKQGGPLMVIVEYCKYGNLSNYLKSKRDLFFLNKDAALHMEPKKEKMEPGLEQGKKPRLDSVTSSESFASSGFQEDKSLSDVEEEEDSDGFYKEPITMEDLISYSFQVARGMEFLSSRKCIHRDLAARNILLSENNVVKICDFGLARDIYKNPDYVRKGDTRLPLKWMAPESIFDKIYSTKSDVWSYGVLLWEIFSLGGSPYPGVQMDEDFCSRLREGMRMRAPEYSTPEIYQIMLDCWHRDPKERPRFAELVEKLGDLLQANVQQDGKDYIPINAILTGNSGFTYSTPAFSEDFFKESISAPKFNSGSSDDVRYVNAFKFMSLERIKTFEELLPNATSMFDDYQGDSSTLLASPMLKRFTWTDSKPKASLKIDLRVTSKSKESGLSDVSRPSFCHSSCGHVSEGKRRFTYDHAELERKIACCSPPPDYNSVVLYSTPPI
Sequence of Serine/threonine-protein kinase B-raf (Homo sapiens) (P15056 whole entry): as the sequence (P15056 whole entry V600E) above, with E600V counted along it
Sequence of Tyrosine-protein kinase Fgr (Homo sapiens) (P09769 2-529 limits assumed): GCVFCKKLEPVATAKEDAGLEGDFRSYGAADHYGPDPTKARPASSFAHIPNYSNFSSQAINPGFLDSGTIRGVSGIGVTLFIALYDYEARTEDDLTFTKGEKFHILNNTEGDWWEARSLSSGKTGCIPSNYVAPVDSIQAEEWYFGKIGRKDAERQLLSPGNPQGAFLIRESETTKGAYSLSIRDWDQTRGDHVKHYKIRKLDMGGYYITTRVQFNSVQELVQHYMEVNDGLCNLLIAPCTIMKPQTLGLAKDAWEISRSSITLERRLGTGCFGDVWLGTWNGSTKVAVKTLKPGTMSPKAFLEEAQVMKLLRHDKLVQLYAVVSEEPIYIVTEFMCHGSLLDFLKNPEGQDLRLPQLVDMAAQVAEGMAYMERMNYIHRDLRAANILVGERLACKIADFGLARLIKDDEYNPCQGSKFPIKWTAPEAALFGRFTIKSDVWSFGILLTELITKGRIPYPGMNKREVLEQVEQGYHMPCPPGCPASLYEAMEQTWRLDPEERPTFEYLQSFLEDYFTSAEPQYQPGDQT
Sequence of RAF proto-oncogene serine/threonine-protein kinase (Homo sapiens) (P04049 whole entry): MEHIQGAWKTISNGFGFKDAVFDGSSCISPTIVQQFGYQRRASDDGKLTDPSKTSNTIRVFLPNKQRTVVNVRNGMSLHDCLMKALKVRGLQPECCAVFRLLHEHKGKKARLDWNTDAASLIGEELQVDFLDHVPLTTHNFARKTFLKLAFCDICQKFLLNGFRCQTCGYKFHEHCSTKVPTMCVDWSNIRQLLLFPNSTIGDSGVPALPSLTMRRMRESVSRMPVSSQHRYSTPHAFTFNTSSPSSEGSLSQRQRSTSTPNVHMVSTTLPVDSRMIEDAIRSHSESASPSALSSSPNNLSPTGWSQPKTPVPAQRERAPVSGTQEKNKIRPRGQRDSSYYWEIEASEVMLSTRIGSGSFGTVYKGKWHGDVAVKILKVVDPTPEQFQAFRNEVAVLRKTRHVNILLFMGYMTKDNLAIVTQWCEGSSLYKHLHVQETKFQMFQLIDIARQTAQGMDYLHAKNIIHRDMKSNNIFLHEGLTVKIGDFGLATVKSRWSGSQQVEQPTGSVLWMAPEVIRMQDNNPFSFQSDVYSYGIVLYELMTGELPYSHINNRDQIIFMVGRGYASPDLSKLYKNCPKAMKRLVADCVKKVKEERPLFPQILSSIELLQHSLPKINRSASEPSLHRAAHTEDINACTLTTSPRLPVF

Turning to `O=C(O[C@H]1CN[C@H](C#Cc2cc3ncnc(Nc4ccc(Cc5ccccc5)cc4)c3s2)C1)N1CCOCC1`, the inhibition in assay [1] was 0.95%; in assay [2], 5.25%; in assay [3] it was 20.8%; in [4], -0.12%; in assay [5], 2.35%; in assay [6], -1.61%. The inhibition in assay [7] was 0.34%; in assay [8] it was 5.18%; in [9], -3.27%; in assay [10], 0.99%; in assay [11], 0.43%; in assay [12] it was 7.04%. Moreover, the inhibition was 38.8% in [13]; -0.2% in [14]; 2.04% in assay [15]; 3.95% in assay [16]; 4.23% in assay [17]; 3.02% in assay [18]. Besides, the inhibition in [19] was 3.28%; in assay [20] it was -1.64%.

In the case of `CN(C)CCOc1ccc(-c2nc(-c3ccncc3)c(-c3ccc4c(c3)CC/C4=N\O)[nH]2)cc1`, the inhibition in assay [1] is 0.44%; in assay [2], 2.2%; in [3] it was 5.88%; in assay [4] it was 2.37%; in assay [5], 2.95%; in [6], 2.67%. Also, the inhibition in assay [7] is 2.62%; in [8], 1.65%; in [9] it was -5.49%; in [10], 3.44%; in [11] it was 5.27%; in assay [12] it was 3.06%. For the same compound, the inhibition in [13] was 16.4%; in [14], -1.98%; in assay [16], 63.5%; in assay [17], 88.8%; in assay [18] it was 72.2%; in [19], 90.1%. For the same compound, in assay [20], the inhibition was 12.5%.

As to `CCOc1ccc2c(-c3ccnc(Nc4cccc(C(F)(F)F)c4)n3)cnn2n1`, the inhibition is -0.95% in [1]; 2.53% in assay [2]; 5.2% in [3]; -0.98% in [4]; 1.9% in assay [5]; -0.37% in assay [6]. The inhibition turned out to be 5.14% in assay [7]; 0% in assay [9]; 0.79% in [10]; 2.7% in assay [11]; 0.08% in [12]; 3.08% in [13]. Besides, the inhibition in assay [14] is 0.89%; in assay [15], 2.78%; in assay [16], 3.46%; in assay [17], 1.64%; in [18], 3.04%; in [19] it was 0.8%. Also, the inhibition in assay [20] is -2.28%.

With `CNC(=O)c1cncc(/C=C/c2ccccc2Cl)c1`, the inhibition in [1] was determined as 1.93%; in assay [2], 5.13%; in assay [3] it was 9.91%; in assay [4], 0.53%; in assay [5], 2.73%; in assay [6], 1.25%. Moreover, the inhibition in [7] is -0.38%; in [8], 3.03%; in [9] it was 2.16%; in assay [10], 0.43%; in [11], 2.53%; in assay [12] it was 3.64%. Also, the inhibition in assay [13] was 7.95%; in assay [14], 1.79%; in assay [15], 1.12%; in assay [16], -0.63%; in [17], 0.08%; in assay [18], -0.33%. The values for the inhibition in [19] and in [20] were 0.71% and 0.74%, respectively.

For the compound `COc1ccc2[nH]c3c4[nH]c5ccc(OC)cc5c4c4c(c3c2c1)C(=O)NC4=O`, the inhibition in [1] is 3.95%; in [2], 10.8%; in assay [3], 28%; in assay [4] it was 2.46%; in [5] it was 19.2%; in [6] it was 28.6%. Also, the inhibition in assay [7] is 79.1%; in assay [8], 65%; in assay [9] it was -0.6%; in assay [10], 17.1%; in assay [11] it was 63.7%; in [12] it was 6.75%. Also, the inhibition in assay [13] turned out to be 33.5%; in [14], 2.68%; in [15] it was 8.6%; in [16], 5.05%; in assay [17], 7.83%; in [18], 5.01%. For the same compound, the inhibition in [19] is 6.69%; in assay [20] it was -1.72%.

Regarding `CC(=O)NCc1cccc(C#Cc2cncnc2Nc2ccc(OCc3cccc(F)c3)c(Cl)c2)c1`, the inhibition in assay [1] was -0.23%; in assay [2] it was -0.22%; in assay [3], 4.83%; in [4], -0.55%; in [5], 0.27%; in assay [6] it was 0.26%. Moreover, the inhibition in assay [7] was -1.41%; in [8], -0.58%; in assay [9] it was 2.95%; in assay [10] it was 1.2%; in [11], 0.4%; in assay [12], 0.55%. Moreover, the inhibition in assay [13] was 6.04%; in assay [14], -1.79%; in assay [15] it was 2.22%; in assay [16], 1.06%; in assay [17] it was 1.33%; in assay [18] it was 3.3%. The inhibition in assay [19] was found to be 0.73%; in assay [20], 4.54%.

As for `COC(=O)c1sc(-n2cnc3cc(OC)c(OC)cc32)cc1OCc1ccccc1C(F)(F)F`, the inhibition in [1] stood at 1.85%; in assay [2], 3.32%; in [3], 17.2%; in [4] it was 1.32%; in [5], 9.57%; in assay [6], 2.55%. Further, the inhibition in assay [7] is 8.27%; in assay [8] it was -4.92%; in [9], -3.12%; in assay [10], 2.58%; in assay [11], 2.68%; in [12] it was 6.36%. For the same compound, the inhibition in [13] was 27%; in assay [14], 1.17%; in assay [15], 2.18%; in assay [16] it was 6.09%; in assay [17], 8.51%; in assay [18], 6.02%. The inhibition in assay [19] amounted to 6.69%; in assay [20], 3.34%.
